In PubChem BioAssay (EPA / NIEHS):
Where “and” joins values, the source holds several entries; their conditions need not be identical. Equal values may be shown once. Results filed as inconclusive are left out. Calls of active or inactive are those of the source. How the source made its calls: active means hit-call score of the fitted dose curve at least 0.9, where 1 is the maximum; inconclusive means response in the unintended direction; inactive means score below 0.9.

System: not listed separately
Assay: TOX21_p53_BLA_p3_viability: Viability Assessment in the Tox21 HCT-116 p53 Agonism Beta-lactamase Assay, Phase 3 (AID 2283593);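 further: cells exposed to compound for 16 h before reading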
How it was run: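 Cellular ATP was quantified by CellTiter-Glo luminescence, read after 30 min at room temperature. Beforehand, HCT116 cells (4000/well) received compound 5 h post-seeding, 217-fold diluted from DMSO, then incubated 16 h at 37C.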

Structure (SMILES) | outcome | AC50
O=C1Cc2cc(CCN3CCN(c4nsc5ccccc45)CC3)c(Cl)cc2N1 | inactive | –
C1=CCC(c2ccccc2)CC1 (stereo unspecified) | inactive | –
CN(C)CCOC(=O)COc1ccc(Cl)cc1 | inactive | –
O=C1C(=O)c2ncccc2-c2cccnc21 | inactive | –
CC1(C)S[C@@H]2[C@H](NC(=O)[C@H](N)c3ccc(O)cc3)C(=O)N2[C@H]1C(=O)O | inactive | –
CC1(C)N=C(N)N=C(N)N1c1ccc(Cl)cc1 | – | 13.9 µM (active)
CCCCC(=O)O[C@]1(C(=O)CO)[C@@H](C)C[C@H]2[C@@H]3CCC4=CC(=O)C=C[C@]4(C)[C@@]3(F)[C@@H](O)C[C@@]21C | inactive | –
NNc1nncc2ccccc12 | inactive | –
COC(=O)Nc1nc2ccc(Sc3ccccc3)cc2[nH]1 | inactive | –
C#CCC(Cc1cnc2nc(N)nc(N)c2n1)c1ccc(C(=O)N[C@@H](CCC(=O)O)C(=O)O)cc1 (stereo partly specified) | – | 0.301 µM (active)
O=C(O)CN(CCN(CC(=O)O)CC(=O)O)CC(=O)O | inactive | –
CNC(=O)c1cc(Oc2ccc(NC(=O)Nc3ccc(Cl)c(C(F)(F)F)c3)cc2)ccn1 | inactive | –
O=c1[nH]c(=O)n([C@H]2C[C@H](O)[C@@H](CO)O2)cc1F | – | 0.6 µM (active)
O=C(Nc1ccc(Cl)c(Cl)c1)C1CC1 | inactive | –
Cc1nc2ccccc2n1Cc1ccc(Cl)cc1 | inactive | –
Cc1nc2sccn2c(=O)c1CCN1CCC(=C(c2ccc(F)cc2)c2ccc(F)cc2)CC1 | – | 8.52 µM (active)
C[n+]1c2cc(N)ccc2cc2ccc(N)cc21 (tested in a mixture with another compound) | inactive | –
CCOC(=O)n1ccn(C)c1=S | inactive | –
COc1cc(C)c(/C=C/C(C)=C/C=C/C(C)=C/C(=O)O)c(C)c1C | inactive | –
CC1(C)[C@@H](O[C@H]2O[C@H](C(=O)O)[C@@H](O)[C@H](O)[C@H]2O[C@@H]2O[C@H](C(=O)O)[C@@H](O)[C@H](O)[C@H]2O)CC[C@]2(C)[C@H]3C(=O)C=C4[C@@H]5C[C@@](C)(C(=O)O)CC[C@]5(C)CC[C@@]4(C)[C@]3(C)CC[C@@H]12 | inactive | –
CC[C@@]1(O)C(=O)OCc2c1cc1n(c2=O)Cc2cc3c(CN(C)C)c(O)ccc3nc2-1 | – | 7.35 µM (active)
COc1ccc(Cl)cc1C(=O)NCCc1ccc(S(=O)(=O)NC(=O)NC2CCCCC2)cc1 | inactive | –
CC(C)(C)CC(C)(C)c1ccc(O)c(Cc2ccc(Cl)cc2Cl)c1 | – | 20.1 µM (active)
O=C(O)c1cccc(-c2noc(-c3ccccc3F)n2)c1 | inactive | –
Oc1c(I)cc(I)c2cccnc12 | – | 9.75 µM (active)
Cc1cc(Nc2ccccc2C(=O)O)ccc1Cl | inactive | –
CC(C)=CCC1=C(O)c2ccccc2C(=O)C1=O | inactive | –

Molecular target: Cellular tumor antigen p53 (Homo sapiens) (UniProt P04637)
Sequence (P04637 whole entry, looked up): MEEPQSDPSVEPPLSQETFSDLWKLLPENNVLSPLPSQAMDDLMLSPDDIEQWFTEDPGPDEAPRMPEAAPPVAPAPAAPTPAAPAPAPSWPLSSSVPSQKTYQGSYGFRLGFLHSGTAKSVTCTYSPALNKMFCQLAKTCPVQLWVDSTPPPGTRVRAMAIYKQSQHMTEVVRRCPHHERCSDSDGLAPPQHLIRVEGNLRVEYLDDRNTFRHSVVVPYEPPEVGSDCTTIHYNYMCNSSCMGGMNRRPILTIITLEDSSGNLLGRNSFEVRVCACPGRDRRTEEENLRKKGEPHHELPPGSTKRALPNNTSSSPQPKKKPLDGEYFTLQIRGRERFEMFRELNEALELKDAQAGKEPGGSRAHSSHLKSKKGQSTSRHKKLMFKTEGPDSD
Assay: TOX21_p53_BLA_p3_ratio: Tox21 HCT-116 p53 Agonism Beta-lactamase Assay, Ratio, Phase 3 (AID 2283596)
How it was run: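 Cells were seeded at 4000/well, rested 5 h at 37C, then dosed with DMSO compound solutions (217-fold dilution) for 16 h. CCF4-AM substrate was loaded for 2 h at room temperature, and the 460/530 nm emission ratio was fitted for gain of signal versus DMSO.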

Structure (SMILES) | outcome | AC50
CCC[C@@]1(CCc2ccccc2)CC(O)=C([C@H](CC)c2cccc(NS(=O)(=O)c3ccc(C(F)(F)F)cn3)c2)C(=O)O1 | inactive | –
COc1cc2c(Nc3ccc(Br)cc3F)ncnc2cc1OCC1CCN(C)CC1 | inactive | –
CO[C@@H]1[C@H](OC(=O)/C=C/C=C/C=C/C=C/C(=O)O)CC[C@]2(CO2)[C@H]1[C@@]1(C)O[C@@H]1CC=C(C)C | inactive | –
NC(N)=NCc1cccc(I)c1 | inactive | –
Nc1c2ccccc2nc2ccccc12 | – | 5.09 µM (active) and 6.02 µM (active)
Clc1cccc(Cl)c1NC1=NCCN1 | inactive | –
CCCC(=O)O[C@]1(C(=O)CCl)[C@@H](C)C[C@H]2[C@@H]3CCC4=CC(=O)C=C[C@]4(C)[C@@]3(F)C(=O)C[C@@]21C | inactive | –
CCCCCCNC(=O)n1cc(F)c(=O)[nH]c1=O | – | 2.57 µM (active)
CO[C@H]1C[C@@H]2CC[C@@H](C)[C@@](O)(O2)C(=O)C(=O)N2CCCC[C@H]2C(=O)O[C@H]([C@H](C)C[C@@H]2CC[C@@H](OCCO)[C@H](OC)C2)CC(=O)[C@H](C)/C=C(\C)[C@@H](O)[C@@H](OC)C(=O)[C@H](C)C[C@H](C)\C=C/C=C/C=C/1C | – | 40.2 µM (active)
Cc1nc(Nc2ncc(C(=O)Nc3c(C)cccc3Cl)s2)cc(N2CCN(CCO)CC2)n1 | – | 36.5 µM (active)
Cc1c(O)cccc1C(=O)N[C@@H](CSc1ccccc1)[C@H](O)CN1C[C@H]2CCCC[C@H]2C[C@H]1C(=O)NC(C)(C)C | – | 43.8 µM (active) and 38.2 µM (active)
CC(=O)NCCCS(=O)(=O)O | inactive | –
O=C1Cc2cc(CCN3CCN(c4nsc5ccccc45)CC3)c(Cl)cc2N1 | inactive | –
C1=CCC(c2ccccc2)CC1 (stereo unspecified) | inactive | –
CN(C)CCOC(=O)COc1ccc(Cl)cc1 | inactive | –
O=C1C(=O)c2ncccc2-c2cccnc21 | – | 1.08 µM (active)
CC1(C)S[C@@H]2[C@H](NC(=O)[C@H](N)c3ccc(O)cc3)C(=O)N2[C@H]1C(=O)O | inactive | –
CC1(C)N=C(N)N=C(N)N1c1ccc(Cl)cc1 | inactive | –
CCCCC(=O)O[C@]1(C(=O)CO)[C@@H](C)C[C@H]2[C@@H]3CCC4=CC(=O)C=C[C@]4(C)[C@@]3(F)[C@@H](O)C[C@@]21C | inactive | –
NNc1nncc2ccccc12 | inactive | –

Structure (SMILES) | outcome | AC50
COC(=O)Nc1nc2ccc(Sc3ccccc3)cc2[nH]1 | – | 163 nM (active) and 98.8 nM (active)
C#CCC(Cc1cnc2nc(N)nc(N)c2n1)c1ccc(C(=O)N[C@@H](CCC(=O)O)C(=O)O)cc1 (stereo partly specified) | – | 0.661 µM (active)
O=C(O)CN(CCN(CC(=O)O)CC(=O)O)CC(=O)O | inactive | –
CNC(=O)c1cc(Oc2ccc(NC(=O)Nc3ccc(Cl)c(C(F)(F)F)c3)cc2)ccn1 | – | 5.52 µM (active)
O=c1[nH]c(=O)n([C@H]2C[C@H](O)[C@@H](CO)O2)cc1F | – | 1.45 µM (active)
O=C(Nc1ccc(Cl)c(Cl)c1)C1CC1 | inactive | –
Cc1nc2ccccc2n1Cc1ccc(Cl)cc1 | inactive | –
Cc1nc2sccn2c(=O)c1CCN1CCC(=C(c2ccc(F)cc2)c2ccc(F)cc2)CC1 | inactive | –
C[n+]1c2cc(N)ccc2cc2ccc(N)cc21 (tested in a mixture with another compound) | – | 9.45 µM (active)
CCOC(=O)n1ccn(C)c1=S | inactive | –
COc1cc(C)c(/C=C/C(C)=C/C=C/C(C)=C/C(=O)O)c(C)c1C | inactive | –
CC1(C)[C@@H](O[C@H]2O[C@H](C(=O)O)[C@@H](O)[C@H](O)[C@H]2O[C@@H]2O[C@H](C(=O)O)[C@@H](O)[C@H](O)[C@H]2O)CC[C@]2(C)[C@H]3C(=O)C=C4[C@@H]5C[C@@](C)(C(=O)O)CC[C@]5(C)CC[C@@]4(C)[C@]3(C)CC[C@@H]12 | inactive | –
CC[C@@]1(O)C(=O)OCc2c1cc1n(c2=O)Cc2cc3c(CN(C)C)c(O)ccc3nc2-1 | – | 0.381 µM (active)
COc1ccc(Cl)cc1C(=O)NCCc1ccc(S(=O)(=O)NC(=O)NC2CCCCC2)cc1 | inactive | –
CC(C)(C)CC(C)(C)c1ccc(O)c(Cc2ccc(Cl)cc2Cl)c1 | – | 30.9 µM (active)
O=C(O)c1cccc(-c2noc(-c3ccccc3F)n2)c1 | inactive | –
Oc1c(I)cc(I)c2cccnc12 | inactive | –
Cc1cc(Nc2ccccc2C(=O)O)ccc1Cl | inactive | –
CC(C)=CCC1=C(O)c2ccccc2C(=O)C1=O | – | 1.27 µM (active)
